esBAF inh: SWI/SNF esBAF complex inhibition. mouse ES cells, Bmi1-luciferase knock-in reporter, 24 h; 100% = twice the neutral-well signal. reporter increase, % at 12.5 µM. 350,000 tested, 2% active. AID 602393; in the data active means activation above about 40%;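 further: a rise in the Bmi1 reporter signal indicates esBAF inhibition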
SMARCA2 act: activators of SMARCA2 function. MG213 cells, MMTV-luciferase reporter, dexamethasone, overnight. activation, % at 9.1 µM. 370,000 tested, 1% active. AID 652017; in the data active means activation above about 7.8%
697 NFkB inh: lowers PMA/ionomycin-induced NF-kB signal in 697 B cells | 697 B-cell NF-kB luciferase reporter, 16 h | inhibition, % at 4 µM | 330,000 tested, 0.33% active; in the data active means inhibition above about 35%
Gli-Sufu block: blocks Gli-Sufu signaling in a luciferase reporter; 340,000 tested, 0.74% active; inhibition, % at 5 µM; Sufu-KO-LIGHT fibroblasts, Gli luciferase reporter luminescence;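 active means inhibition above about 55%, limit read from the data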
Jurkat NFkB inh: lowers PMA/ionomycin-induced NF-kB signal in Jurkat cells. 330,000 tested, 0.53% active. inhibition, % at 4 µM. PMA/ionomycin-induced NF-kB luciferase reporter, luminescence; in the data active means inhibition above about 50%
697 NFkB conf: lowers PMA/ionomycin-induced NF-kB signal in 697 B cells | 2,000 tested, 35% active | shares compounds with 697 NFkB inh | inhibition, % at 4 µM | 697 B-cell NF-kB luciferase, 16 h; in the data active means inhibition mostly above about 28%, no sharp cut-off; inactive means mostly below about 22%
Gli-Sufu confirm: Gli-SUFU antagonism confirmation, single concentration; shares compounds with Gli-Sufu block; Sufu-KO-LIGHT cells, Gli luciferase reporter, luminescence; inhibition, % at 5 µM; 2,500 tested, 40% active; AID 602428;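 active means mean inhibition at 5 µM reaching about 45%, limit read from the data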
SufuKO cytotox: cytotoxicity counter-screen for Gli-SUFU antagonists; Sufu-KO-LIGHT cells cytotoxicity, ATP luminescence; shares compounds with Gli-Sufu block; 2,500 tested, 32% active; cytotoxicity, % at 5 µM;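 active means mean cytotoxicity at 5 µM above about 25%, limit read from the data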;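 further: cells exposed to compound overnight for roughly 16 to 18 hours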
Wnt3a cs: counter-screen for Gli-SUFU antagonists: Wnt3a reporter inhibition | 2,500 tested, 20% active | inhibition, % at 6.25 µM | shares compounds with Gli-Sufu block | Wnt-LIGHT cells, Wnt3a-driven luciferase reporter, luminescence;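 active means mean inhibition above about 25%, limit read from the data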
A number is an active result. Rows were chosen to be rich in hits. Some 3.3% of all compounds tested hit in one or more screens of this group.

COC1=C[C@@H]2C3=C([C@@H]2C1=O)[C@@H](NC(C)=O)CCc1cc(OC)c(OC)c(OC)c13 was read as esBAF inh inactive, SMARCA2 act inactive, 697 NFkB inh inactive, Gli-Sufu block inactive and Jurkat NFkB inh inactive.
`COc1ccc(NC2Oc3cc4c(cc3C(c3cc(OC)c(OC)c(OC)c3)C2C)OCO4)cc1` (stereo not drawn) gave SMARCA2 act inactive and Gli-Sufu block inactive.
CC=Cc1ccc2n(c1=O)C[C@H]1[C@H](CO)[C@@H](C(=O)O)[C@@H]2N1S(=O)(=O)c1ccccc1F (mixture of isomers) was read as esBAF inh inactive.
`CCOC(=O)C1(CCc2ccccc2)CCN(Cc2csc(C(C)=O)c2)CC1` gave SMARCA2 act inactive, 697 NFkB inh inactive, Gli-Sufu block inactive, Jurkat NFkB inh inactive, Gli-Sufu confirm inactive, SufuKO cytotox inactive and Wnt3a cs inactive.
Screening O=C(Nc1ccc(OC(=O)N2CCCC2)cc1)N1CCOCC1 returned esBAF inh inactive, SMARCA2 act inactive, 697 NFkB inh inactive, Gli-Sufu block inactive and Jurkat NFkB inh inactive.
Screening O=C(NC(=O)N1CCC2(CC1)OCCO2)c1ccc(Cl)cc1 returned esBAF inh inactive, SMARCA2 act inactive, 697 NFkB inh inactive, Gli-Sufu block 65, Jurkat NFkB inh inactive, Gli-Sufu confirm inactive, SufuKO cytotox inactive and Wnt3a cs inactive.
For COc1ccc(CC(=O)N(CCN(C)C)CC2CCCN(Cc3ccccc3F)C2)cc1 (stereo not drawn) the results were esBAF inh inactive, SMARCA2 act inactive, 697 NFkB inh inactive, Gli-Sufu block inactive, Jurkat NFkB inh inactive, Gli-Sufu confirm inactive, SufuKO cytotox inactive and Wnt3a cs inactive.
For CN(C)c1cccc2c(C#N)ccc(N(C)C)c12 the results were SMARCA2 act inactive, 697 NFkB inh 39, Gli-Sufu block inactive, Jurkat NFkB inh inactive and 697 NFkB conf inactive.
Screening CN1C(=O)C(=Cc2ccccc2Oc2ccc(Cl)cc2)C(=O)N(C)C1=O returned SMARCA2 act inactive, 697 NFkB inh inactive, Gli-Sufu block inactive, Jurkat NFkB inh inactive, Gli-Sufu confirm inactive, SufuKO cytotox inactive and Wnt3a cs inactive.
For C#CCNc1ccncc1S(=O)(=O)NC(=O)NC(C)C the results were esBAF inh inactive, SMARCA2 act inactive, 697 NFkB inh inactive, Gli-Sufu block 57, Jurkat NFkB inh inactive, Gli-Sufu confirm inactive, SufuKO cytotox inactive and Wnt3a cs inactive.
Screening COC(=O)[C@H]1[C@H](CO)[C@H]2Cn3c(ccc(-c4cccc(OC)c4)c3=O)[C@@H]1N2C(=O)c1cnccn1 returned esBAF inh inactive.
Screening COc1ccc2c(c1)C(NC(C)=O)CCc1cc(OC)c(OC)c(OC)c1-2 (stereo not drawn) returned SMARCA2 act inactive, Gli-Sufu block inactive, Gli-Sufu confirm 50, SufuKO cytotox 64 and Wnt3a cs inactive.
For C=C1C(=O)[C@@]23C[C@H]4[C@@H]5[C@@]6(C)CCC[C@@]57[C@@H]2[C@@H](O)[C@@H]1C[C@H]3[C@H]7N4C6 the results were esBAF inh inactive, SMARCA2 act inactive, 697 NFkB inh 44, Gli-Sufu block inactive, Jurkat NFkB inh inactive and 697 NFkB conf 37.
For CN1/C(=C\C=C2C(=O)NC(=O)NC2=O)C(C)(C)c2ccccc21 the results were SMARCA2 act inactive, 697 NFkB inh inactive, Gli-Sufu block inactive and Jurkat NFkB inh inactive.
Screening O=C(Nc1ccccc1)N1CCC2(CC1)OCCO2 returned esBAF inh inactive, SMARCA2 act inactive, 697 NFkB inh inactive, Gli-Sufu block inactive and Jurkat NFkB inh inactive.
`CCn1c(=O)cc(SCC(=O)N2CCC3(CC2)OCCO3)c2ccccc21` gave esBAF inh inactive, SMARCA2 act inactive, 697 NFkB inh 62, Gli-Sufu block inactive, Jurkat NFkB inh inactive and 697 NFkB conf 40.
For C[C@H]1CCC[C@@H](O)CCC/C=C/c2cc(O)cc(O)c2C(=O)O1 the results were esBAF inh inactive, SMARCA2 act inactive, 697 NFkB inh 43, Gli-Sufu block inactive, Jurkat NFkB inh inactive and 697 NFkB conf inactive.
`COC(=O)[C@H]1[C@H](CO)[C@H]2Cn3c(ccc(-c4ccccc4F)c3=O)[C@@H]1N2` gave esBAF inh inactive.
Cc1nc2cc(-c3ccccc3)nn2c(C)c1CCC(=O)N1CCC2(CC1)OCCO2 was read as esBAF inh inactive, SMARCA2 act inactive, 697 NFkB inh 43, Gli-Sufu block inactive, Jurkat NFkB inh inactive and 697 NFkB conf 46.
`O=C(Cc1ccncc1)N1CCCCN2[C@H](CO)[C@@H](c3ccc(C#Cc4ccccc4F)cc3)[C@H]2C1` gave esBAF inh inactive.
For O=C(Nc1ccc(OC(=O)N2CCCCC2)cc1)N1CCOCC1 the results were esBAF inh inactive, SMARCA2 act inactive, 697 NFkB inh 58, Gli-Sufu block inactive, Jurkat NFkB inh inactive and 697 NFkB conf inactive.
`COC(=O)C1=C(c2ccc(-c3ccccc3)c(F)c2)C[C@@H]2CC[C@H]1N2C(=O)N1CCCC1` gave esBAF inh inactive, SMARCA2 act inactive, 697 NFkB inh 46, Gli-Sufu block inactive, Jurkat NFkB inh inactive and 697 NFkB conf 62.
Screening CCOC(=O)C1(CCc2ccccc2)CCN(Cc2cccc3c2OCO3)CC1 returned esBAF inh inactive, SMARCA2 act inactive, 697 NFkB inh inactive, Gli-Sufu block inactive and Jurkat NFkB inh inactive.
`C[C@]12CC[C@H]3C(CCC4(O)CC(O)CC[C@]34C=O)C1=CC[C@H]2c1ccc(=O)oc1` (stereo partly drawn) gave esBAF inh inactive, SMARCA2 act inactive, 697 NFkB inh inactive, Gli-Sufu block inactive, Jurkat NFkB inh inactive and 697 NFkB conf inactive.
`CCCN1[C@@H]2c3cccc(=O)n3C[C@H]1[C@H](CO)[C@H]2C(=O)N(C)C` gave esBAF inh inactive.
C[N+]1=C(/C=C/Nc2ccccc2)C(C)(C)c2ccccc21 was read as SMARCA2 act inactive, 697 NFkB inh inactive, Gli-Sufu block 63, Jurkat NFkB inh inactive, Gli-Sufu confirm 66, SufuKO cytotox 26 and Wnt3a cs inactive.
